# Screening results (PubChem BioAssay)
# Only some compounds are listed: those with a hit (about 2.4% of all), similar ones and a draw of the others.
# D2 PAM-1: positively modulates the human D2 dopamine receptor allosterically. P14416. HEK293 T-REx D2, calcium flux, EC20 dopamine potentiation. potentiation, % at 10 µM. 340,000 tested, 0.34% active. AID 485347;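 active means potentiation over 3 SD above the plate norm, cut at about 30% in these data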; further: 0% is about no effect
# Target sequence (P14416 whole entry, looked up): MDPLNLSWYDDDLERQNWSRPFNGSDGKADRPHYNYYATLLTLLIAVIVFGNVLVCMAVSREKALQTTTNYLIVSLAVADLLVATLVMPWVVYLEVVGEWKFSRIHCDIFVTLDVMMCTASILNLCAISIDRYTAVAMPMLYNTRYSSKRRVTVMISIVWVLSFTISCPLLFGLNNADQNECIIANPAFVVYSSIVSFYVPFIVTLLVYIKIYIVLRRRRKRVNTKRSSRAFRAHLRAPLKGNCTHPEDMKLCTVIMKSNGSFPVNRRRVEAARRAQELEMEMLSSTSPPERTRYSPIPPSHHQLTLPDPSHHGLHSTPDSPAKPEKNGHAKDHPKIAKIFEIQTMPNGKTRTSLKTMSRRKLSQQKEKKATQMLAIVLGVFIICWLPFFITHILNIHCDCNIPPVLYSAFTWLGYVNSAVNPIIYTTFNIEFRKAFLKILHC
#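 Tetracycline-induced Hek293 Trex D2 cells, force-coupled to calcium, loaded with no-wash calcium dye. Compound added with 180 s kinetic read for agonism, then EC20 dopamine and a further 180 s read for potentiation.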
# D2 ag-1: activates the human D2 dopamine receptor | P14416 | HEK293 T-REx D2 cells, calcium flux agonist mode | activation, % at 2 µM | 340,000 tested, 0.53% active;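 active means activation over 3 SD above normal in the single-dose calcium agonist read, cut at about 30% in these data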; further: 0% is about no effect
#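 Tetracycline-induced HEK293 T-REx cells with force-coupled D2 receptor, plated overnight at 30 C, loaded with no-wash calcium dye. After a 10 s baseline, compound was pin-added and calcium flux read kinetically for 180 s; calcium rises flagged agonists.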
# D2 PAM-2: potentiates the human D2 dopamine receptor allosterically. P14416. DiscoveRx D2 beta-arrestin cells, luminescence, 90 min; 100% = 57 uM dopamine signal. potentiation, % (concentration not given with the values). 360,000 tested, 0.23% active. AID 624464; in the data active means potentiation above about 50%; inconclusive means mostly about 30% to 49%
#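 D2 cells co-treated with compound plus 50 nM dopamine (EC20) for 90 min at 37 deg C to detect potentiation. Beta-arrestin recruitment was read as enzyme-fragment luminescence after 1 h at ambient temperature. Full response was set by 57 uM dopamine.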
# D2 ag-2: human D2 receptor agonism in beta-arrestin assay. activation, % (no concentration beside the values). 360,000 tested, 0.084% active. DiscoveRx PathHunter D2 beta-arrestin, luminescence, 90 min; 100% = 57 uM dopamine signal. AID 624465; in the data active means activation above about 40%; inconclusive means between about 15% and that limit
#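 DiscoveRx PathHunter D2 beta-arrestin cells (2,100/well) attached overnight, then compound-stimulated 90 min at 37 C in HBSS/10 mM HEPES/0.1% Tween-20 buffer; beta-galactosidase complementation read by luminescence after 1 h at ambient temperature. Dopamine 57 uM final (EC100) as control.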
# D2 antagonist: D2 dopamine receptor (human) antagonism; P14416; HEK293 TREx D2 cells, calcium flux, dopamine EC80; inhibition, % at 10 µM; 340,000 tested, 2% active; AID 485344; in the data active means inhibition above about 30%; inactive means below that, where a call was filed; further: 0% is about no effect
#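 Dopamine at EC80 is the agonist stimulus; test compounds precede it by 180 s. Calcium flux read kinetically in a force-coupled, inducible HEK293 T-REx D2 cell line.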
# Starred values were filed as active, the others as inactive; ? = inconclusive; nt = not tested or not shown; ! = not active in a repeat.
SMILES,D2 PAM-1,D2 ag-1,D2 PAM-2,D2 ag-2,D2 antagonist
CCN(CC)C(=O)CSc1nc(O)c(Cc2ccc(OC)cc2)c(=O)[nH]1,14.5,-0.5,-4.3,-5.1,-25.3
CCn1cc(S(=O)(=O)c2cc(C)cc(C)c2)c(=O)c2cc(F)c(N3CCCC3)cc21,8.2,-1.2,nt,nt,nt
O=c1[nH]c(C2CCN(S(=O)(=O)c3ccccc3C(F)(F)F)CC2)nc2c1nnn2Cc1cccc(F)c1,5.1,0.4,-0.6,5.5,42.7*
Cc1ccc(N(Cc2ccccc2)C(=O)c2ccc(F)c(S(=O)(=O)N3CCOCC3)c2)cc1,-4.3,0.2,-12.2,-7.2,59.0*
COC(=O)COc1cccc2c(=O)n(CC(=O)N3CCCc4ccccc43)ccc12,6.7,0.0,-4.7,-4.9,30.9*
COC(=O)c1sccc1NC(=S)N1CCCCC1,22.2,0.3,10.4,-1.5,-1.7
NC(=O)c1ccc(C(=O)c2ccc([N+](=O)[O-])cc2)cc1,-9.1,-0.3,61.6*,5.2,-0.9
COc1ccccc1N1CCN(S(=O)(=O)c2c(C)sc3ncn(CC(=O)N(C)c4ccc(Cl)cc4)c(=O)c23)CC1,-8.1,1.1,nt,nt,nt
COC(=O)c1sccc1S(=O)(=O)N1CCN(c2cccc(C)c2)C(C)C1 (stereo not given),-5.6,2.1,nt,nt,nt
O=C(COc1ccccc1)NCC(c1ccco1)N1CCN(c2ccccc2F)CC1 (stereo not given),-4.9,33.6*,-5.3,?,-0.3
CCOc1ccc(NC(=O)Cn2cnc3nc4c(cc3c2=O)CCCC4)cc1,nt,-0.3,nt,nt,nt
C=C(C)c1cccc(C(C)(C)NC(=O)N2CCN(c3ccccn3)CC2)c1,-4.1,4.6,-2.6,1.3,31.2*
Fc1ccc(-n2cc(CNCCc3ccncc3)c(-c3ccccc3Cl)n2)cc1,-13.8,0.5,-8.9,-2.7,31.3*
Cc1cc(C)cc(NC(=S)NC2CC3CCC(C2)N3Cc2ccco2)c1 (stereo not given),-15.4,0.1,-23.3,-8.7,45.7*
CCN(CC1CCCN(CCc2cccc(F)c2)C1)C(=O)c1ccoc1C (stereo not given),nt,nt,-51.1,-3.2,nt
CCOC(CNC(=O)Cn1nc(Cc2ccncc2)c2ccccc2c1=O)OCC,9.5,0.4,2.5,1.2,-4.8
Cc1ccc(N2CC(C(=O)Nc3ccc4c(c3)OCO4)CC2=O)cc1 (stereo not given),-8.5,-1.3,3.0,-3.2,-6.1
CC[C@H](C)C(=O)O[C@H]1CCC=C2C=C[C@H](C)[C@H](CC[C@@H]3C[C@@H](O)CC(=O)O3)[C@H]21,-5.6,2.4,-9.6,1.9,38.1*!
CCCc1cc(C(=O)Cc2ccccn2)c(O)cc1O,8.8,-1.1,0.1,-6.7,36.6*
COc1ccc(S(N)(=O)=O)cc1C(=O)NCCCN1CCN(c2ccc(C)cc2)CC1,-19.1,0.7,-46.2,-2.1,48.6*
Nc1c(N(CCC2=CCCCC2)C(=O)CCCOc2ccccc2)c(=O)[nH]c(=O)n1Cc1ccccc1,6.9,0.6,5.3,1.9,33.0*
CCOC(=O)C1CCCN(c2nc3c(S(=O)(=O)c4ccc(C)c(C)c4)nnn3c3ccc(Cl)cc23)C1 (stereo not given),-2.8,-0.3,nt,nt,nt
CCCCCC1=CCC/C1=N\NC(=O)c1ccc2c(c1)OCO2,-3.1,0.6,-9.3,1.3,31.2*
Cc1ccc(SCC(=O)OCC(=O)N(C)CC(=O)Nc2ccccc2Cl)cc1C,-1.0,2.1,6.2,0.7,33.3*
CN1CCC(N(C)C(=O)COc2ccccc2Cl)CC1,-15.0,1.6,-3.2,-2.4,31.1*
SMILES,D2 PAM-1,D2 ag-1,D2 PAM-2,D2 ag-2,D2 antagonist
O=C(NCc1ccc(Cl)cc1)c1cc2ccccc2o1,nt,1.1,nt,nt,nt
CCOc1ccc(CNC(=O)c2sc3ncnc(N(C)C4CCCCC4)c3c2C)cc1,7.7,1.0,nt,nt,nt
C=CCN1C(=O)/C(=C/c2ccc(O)c(OC)c2)S/C1=N/c1nccs1,2.6,44.9*,3.9,9.7,-10.4
CN(C)S(=O)(=O)Nc1ccc(Oc2ccccc2)cc1,3.0,-0.1,-20.1,-1.0,34.6*
Cc1ccc(S(=O)(=O)c2cn(Cc3ccccc3)c3cc(N4CCCC4)c(F)cc3c2=O)cc1C,4.8,-0.3,nt,nt,nt
NC(=O)c1ccc(NC(=O)CSc2nnc(C3CC3)n2C2CC2)cc1,nt,nt,1.8,3.3,nt
O=[N+]([O-])c1ccc(OCCCCN2CCc3ccccc3C2)cc1,-31.1,-0.7,-22.4,4.6,62.1*
Nc1ccccc1Nc1cc(-c2cccc(Cl)c2)nn1-c1ccccc1,6.4,0.9,67.6*,?,-4.8
CC1OC(OC2C(OC3C(O[C@H]4CC[C@]5(C)C6C=C[C@]78OC[C@@]9(CC[C@@H](C)[C@H](C)C97)[C@H](O)C[C@@]8(C)[C@]6(C)CC[C@H]5C4(C)C)OC(C)C(O)C3O)OC(CO)C(O)C2O)C(O)C(O)C1O (stereo not given in full),-14.0,43.0*,nt,nt,31.6*
O=C(Nc1ccc2nn(-c3ccc(F)cc3)nc2c1)c1cccc2c(Cl)cccc12,7.3,-0.8,nt,nt,nt
COc1cccc(CNC(=O)c2ccc(-c3nc(CS(=O)(=O)c4ccccc4)c(C)o3)cc2)c1,0.8,1.6,nt,nt,nt
CN(C)c1ccc(C(=O)N/N=C/c2cc(Br)cc(Br)c2O)cc1,-24.2,1.0,-19.9,-4.9,32.1*
COc1ccccc1-c1nnc(C2CCN(C(=O)c3cccc(C)c3)CC2)o1,-2.1,-1.0,nt,nt,nt
CCN(CC)CCn1c(NCc2ccc3c(c2)OCO3)nc2ccccc21,-19.9,0.6,-10.4,-1.4,32.7*
CCc1ccc(NC(=O)c2cnn(-c3c(C)cccc3C)c2C2CCNCC2)cc1,2.2,0.5,nt,nt,nt
CC1CCN(CCOc2cccc(Br)c2)CC1,-28.1,29.0,-16.9,-2.3,97.8*
Cc1noc(C)c1C(=O)OC(C)C(=O)Nc1ccc(C(N)=O)cc1 (stereo not given),3.5,-0.2,-0.3,-3.3,14.1
CCOc1ccc(CNC(=O)CCCn2c(=O)c3cccn3c3ccc(F)cc32)cc1,-0.1,-0.3,nt,nt,nt
COc1ccc(Cl)cc1NC(=S)N1CCN(c2ccccn2)CC1,-7.6,20.7,-3.6,2.2,34.9*
Cc1[nH]c2ccccc2c1/C=N/Nc1ccc(F)cc1F,1.2,1.0,nt,nt,31.4*
CC1(C)CC(NCc2ccccc2)CCO1 (stereo not given),37.7*,1.1,-7.8,-3.2,-12.7
COCCCNC(=O)CNC(=O)c1nn(-c2ccc(OC)c(Cl)c2)c(=O)c2ccccc12,-1.7,0.4,-3.3,2.8,50.0*
CC(=O)C1=C(C)OC(N)=C(C#N)C1c1cc2cc(C)c(C)cc2nc1Cl (stereo not given),-0.4,0.2,-14.1,-5.5,31.1*
COc1cccc(OC)c1C(=O)OCC(=O)NC1CCCCCC1,-4.2,0.6,-9.1,-0.9,81.9*
CC1(C)CC(=O)C(=Cc2cn(CCC#N)nc2-c2ccc(Cl)cc2)C(=O)C1,5.4,2.7,-0.8,0.3,6.9
CCn1cc(C(=O)N2CCOCC2)c(=O)c2cc(S(=O)(=O)N(C)C3CCCCC3)ccc21,31.8*,-0.9,-1.6,-3.1,0.2
COC(=O)CC1=NN(c2ccccc2)C(=O)/C1=C\c1ccc(OC)cc1,2.1,3.4,-8.8,-5.1,56.0*
